According to PubChem BioAssay (EPA / NIEHS):
Several values for one entry are separate records, joined by “and”; a condition that tells them apart may be missing. Equal values may be shown once. The source holds several records for some structures; these can differ, active in one and inactive in another. Activity calls are given as the source filed them. The calls were made as follows: active = hit-call score of the fitted dose curve at least 0.9, where 1 is the maximum; inactive = score below 0.9.

read-out: Apolipoprotein A-V (APOA5) gene, APOA5 (gene 116519); assay: LTEA_HepaRG_APOA5: Life Technologies and Expression Analysis (LTEA) Assay for Apolipoprotein A-V (APOA5) gene using HepaRG (AID 2283474); conditions: mRNA level, 48 h; actives raise or lower the signal
Method: LTEA_HepaRG is a cell based, multiplexed-readout assay that uses HepaRG, a human liver cell line, with measurements taken at 48 hours after chemical dosing on a 96-well plate.LTEA_HepaRG_APOA5 is one of 102 assay component(s) measured in the LTEA HepaRG cell culture assay. It is a marker of Steatosis.Data from the assay component LTEA_HepaRG_APOA5 was analyzed into 1 endpoint. This assay endpoint, LTEA_HepaRG_APOA5, was analyzed with bidirectional fitting relative to DMSO as the negative control and baseline of activity. Using a type of inducible reporter, measures of mRNA induction for gain or loss-of-signal activity can be used to understand regulation of transcription factor activity. To generalize the intended target to other relatable targets, this assay endpoint is annotated to the apolipoprotein intended target family, where the subfamily is Steatosis.
A total of 1060 chemcials from the ToxCast library were tested in eight-point concentration-response experiments. Cell culture and cytotoxicity assays were conducted at Thermo Fisher Scientific's Custom Services facility (Madison, WI). A single lot of human HepaRG cells (Thermo Fisher Scientific, Frederick, MD) was used for the cell culture experiments. 96-well format collagen type I coated plates of human HepaRG cells were prepared using established methods. Briefly, cryopreserved HepaRG cells were thawed, plated at a density of approximately 100,000 cells/well in HepaRG Thaw, Plate, and General Purpose media (HPRG770, Thermo Fisher Scientific), and incubated for 48 hours. 0.5% DMSO was selected as vehicle control to balance the requisite need of DMSO in HepaRG cultures to maintain differentiation (for example, baseline metabolism, proportions of hepatocytes vs. cholangiocytes), while enabling further hepatic receptor pathway activation (for example, PXR and CAR) in response to chemical exposure. 48 hours after plating, the culture medium was replaced with HepaRG Serum-Free Incudtion Media. Cells were exposed to each test chemical in duplicate and maintained in CO2 incubators for another 48 hours. Chemical plates were thawed to room temperature and 200x concentrations of treatment groups were prepared. 8-point conentration-reponse curves were made with the highest exposure at 100 uM, followed by half-log dilutions, all in 0.5% DMSO. Each test plate contained variouse controls, induction positive controls (1mM phenobarbital), cytotoxicity positive controls ([…] aflatoxin B1), vehicle controls (0.5% DMSO), and total lysis controls (0.5% DMSO). Cell morphology images were taken using an Essen IncuCyte FLR automated microscope, with six 96-well plates imaged in about 24 minutes. Images were captured and exported and JPEG files. Spent culture media was transfered to black-well plates for the LDH assay, and remaining media was sorted at -80 C for later use. Cells were treated with RLT buffer and frozen until shipped for gene expression analysis. Total RNA was isolated from the cell suspension in 75 uL of Buffer RLT (Qiagen, Germantown, MD 20874) by Quintiles/Expression Analysis (Durham, NC) using a custom isolation procedure. Total RNA from each plate well was transferred to a preamplification plate. Fluidigm's 96.96 Dynamic ArrayTM (Fluidigm, Amsterdam, the Netherlands) technology was used for gene expression analyses by quantitative reverse transcription polymerase chain reaction (qRT-PCR, performed by Quintiles/Expression Analysis, Durham, NC)89. Standard TaqManTM Assays (Applied Biosystems/ThermoFisher Scientific, Foster City, CA) were used to assess the expression of 93 genes selected based on their selectivity and sensitivity to important hepatic receptors known to be modulated by environmental chemicals; importance in human hepatocyte functionality; and hepatotoxicity. […]

Compound | outcome | AC50
CNC(=O)/C=C(\C)OP(=O)(OC)OC | inactive | 
CC1(c2ccc(Oc3ccccc3)cc2)OC(=O)N(Nc2ccccc2)C1=O (stereo not given) |  | 28.3 µM (active)
O=C(O)COc1ccc(Cl)cc1Cl | inactive | 
OCCOc1ccccc1 | inactive | 
C#CCN1C(=O)COc2cc(F)c(N3C(=O)C4=C(CCCC4)C3=O)cc21 |  | 23.1 µM (active)
CC[C@H](C)[C@H]1O[C@]2(C=C[C@@H]1C)C[C@@H]1C[C@@H](C/C=C(\C)[C@@H](O[C@H]3C[C@H](OC)[C@@H](O[C@H]4C[C@H](OC)[C@@H](O)[C@H](C)O4)[C@H](C)O3)[C@@H](C)/C=C/C=C3\CO[C@@H]4[C@H](O)C(C)=C[C@@H](C(=O)O1)[C@]34O)O2 (tested in a mixture with another compound) |  | 13.6 µM (active)
CNC(=O)CSP(=S)(OC)OC | inactive | 
CC(C)(C)C(O)C(Oc1ccc(Cl)cc1)n1cncn1 (stereo not given) | inactive | 50 µM (active)
CCC(C)(NC(=O)c1cc(Cl)c(C)c(Cl)c1)C(=O)CCl (stereo not given) | inactive | 
CC1(C)C(C=C(Cl)Cl)C1C(=O)OC(C#N)c1ccc(F)c(Oc2ccccc2)c1 (stereo not given) | inactive | 
CC(C)OC(=O)Nc1cccc(Cl)c1 | inactive | 
O=[N+]([O-])c1c(Cl)c(Cl)c(Cl)c(Cl)c1Cl | inactive | 
COP(=S)(OC)Oc1ccc([N+](=O)[O-])cc1 | inactive | 
Oc1ccc(Cl)cc1Cc1ccccc1 | inactive | 79.8 µM (active)
CN1CSC(=S)N(C)C1 | inactive | 
O=C(O)CCCOc1ccc(Cl)cc1Cl | inactive | 
COP(=O)(OC)OC=C(Cl)Cl | inactive | 
O=C1c2ccccc2C(=O)N1SC(Cl)(Cl)Cl | inactive | 
CCOC1Oc2ccc(OS(C)(=O)=O)cc2C1(C)C (stereo not given) |  | 77 µM (active)

Compound | outcome | AC50
C[C@H]1[C@H](c2ccc(Cl)cc2)SC(=O)N1C(=O)NC1CCCCC1 |  | 36.8 µM (active)
O=S1OCC2C(CO1)C1(Cl)C(Cl)=C(Cl)C2(Cl)C1(Cl)Cl (stereo not given) |  | 63.8 µM (active)
CCc1ccc(C(=O)NN(C(=O)c2cc(C)cc(C)c2)C(C)(C)C)cc1 | inactive | 
COP(=S)(OC)Oc1ccc(SC)c(C)c1 | inactive | 
CCN(CC)C(=O)SCc1ccc(Cl)cc1 | inactive | 
COc1nn(CSP(=S)(OC)OC)c(=O)s1 | inactive | 
CCCN(CCC)c1c([N+](=O)[O-])cc(C(F)(F)F)cc1[N+](=O)[O-] | inactive | 
Oc1cc(Cl)ccc1Oc1ccc(Cl)cc1Cl | inactive | 51 µM (active) and 81.5 µM (active)
O=C(NC(=O)c1c(F)cccc1F)Nc1ccc(OC(F)(F)C(F)OC(F)(F)F)c(Cl)c1 (stereo not given) | inactive | 
CCC(C)Nc1c([N+](=O)[O-])cc(C(C)(C)C)cc1[N+](=O)[O-] (stereo not given) | inactive | 
CCCN(CCOc1c(Cl)cc(Cl)cc1Cl)C(=O)n1ccnc1 |  | 39 µM (active)
N#CN | inactive | 
O=C(Nc1ccccc1)Nc1cnns1 | inactive | 
CCC(C)(C)C(=O)OC1=C(c2ccc(Cl)cc2Cl)C(=O)OC12CCCCC2 |  | 50 µM (active)
CNC(=O)Oc1cccc(N=CN(C)C)c1 | inactive | 
CCOCN(C(=O)CCl)c1c(C)cccc1CC |  | 79.4 µM (active)
Clc1ccccc1-c1nnc(-c2ccccc2Cl)nn1 | inactive | 
CC(C)N(C(=O)COc1nnc(C(F)(F)F)s1)c1ccc(F)cc1 |  | 78.4 µM (active)
